From PubChem BioAssay AID1159580 (chemical genetic matrix, 2015)
Hit rate of the full screen: of about 5,500 compounds, about 2,000 (36%) were called active. Inconclusive results (about 18%) are left out. Rule as the data show it: active = normalized growth mostly below about 0.91 (no sharp cut-off); inconclusive = no clear call, values can overlap the other calls; inactive = mostly above about 0.92. This is one part of the list.

Assay: chemical genetic growth profiling, strain panel (AID 1159580);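 also: tested at 20 µM; growth read once vehicle control cultures reached saturation at 30 °C; 1 = growth at the plate median or of vehicle wells; lower values mean less growth of the strain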
Conditions: growth OD

Measured: normalized growth

CNC[C@H](O)c1cccc(O)c1
inactive: S. cerevisiae deletion strains, locus YKL009W, strain mrt4, hits give low values 1 | S. cerevisiae deletion strains, locus YKL068W, hits give low values 1.01 | S. cerevisiae deletion strains, locus YKL085W, strain MDH1 (second series), hits give low values 1.01 | S. cerevisiae deletion strains, locus YKL085W, strain MDH1, hits give low values 1.01 | S. cerevisiae deletion strains, locus YKL160W, strain elf1, hits give low values 0.963 | S. cerevisiae deletion strains, locus YKL190W, strain CNB1, hits give low values 1 | S. cerevisiae deletion strains, locus YKR001C, strain vps1, hits give low values 1.02 | S. cerevisiae deletion strains, locus YKR026C, strain gcn3, hits give low values 0.99 | S. cerevisiae deletion strains, locus YKR091W, strain srl3, hits give low values 0.962 | S. cerevisiae deletion strains, locus YLL001W, strain dnm1, hits give low values 0.962 | S. cerevisiae deletion strains, locus YLL026W, hits give low values 0.977 | S. cerevisiae deletion strains, locus YLL041C, strain sdh2, hits give low values 0.985 | S. cerevisiae deletion strains, locus YLR027C, strain aat2, hits give low values 0.974 | S. cerevisiae deletion strains, locus YLR039C, strain RIC1, hits give low values 1.03 | S. cerevisiae deletion strains, locus YLR058C, strain SHM2, hits give low values 1.01 | S. cerevisiae deletion strains, locus YLR102C, strain apc9, hits give low values 1.01 | S. cerevisiae deletion strains, locus YLR113W, strain HOG1, hits give low values 1 | S. cerevisiae deletion strains, locus YLR221C, strain rsa3, hits give low values 0.987 | S. cerevisiae deletion strains, locus YLR258W, strain gsy2, hits give low values 0.986 | S. cerevisiae deletion strains, locus YLR262C, strain YPT6 (second series), hits give low values 0.969 | S. cerevisiae deletion strains, locus YLR262C, strain YPT6, hits give low values 1.03 | S. cerevisiae deletion strains, locus YLR268W, strain sec22, hits give low values 1.02 | S. cerevisiae deletion strains, locus YLR320W, strain mms22, hits give low values 0.964 | S. cerevisiae deletion strains, locus YLR330W, strain CHS5, hits give low values 1.01 | S. cerevisiae deletion strains, locus YLR342W, strain FKS1 (second series), hits give low values 0.994 | S. cerevisiae deletion strains, locus YLR342W, strain FKS1, hits give low values 0.963 | S. cerevisiae deletion strains, locus YLR357W, strain rsc2, hits give low values 0.906 | S. cerevisiae deletion strains, locus YLR370C, strain arc18, hits give low values 0.991 | S. cerevisiae deletion strains, locus YLR371W, strain rom2, hits give low values 1.01 | S. cerevisiae deletion strains, locus YLR384C, strain iki3, hits give low values 0.979 | S. cerevisiae deletion strains, locus YLR418C, strain cdc73, hits give low values 1.02 | S. cerevisiae deletion strains, locus YML016C, strain PPZ1, hits give low values 1.01 | S. cerevisiae deletion strains, locus YML032C, strain rad52, hits give low values 1.02 | S. cerevisiae deletion strains, locus YML120C, strain ndi1, hits give low values 0.979 | S. cerevisiae deletion strains, locus YML124C, strain tub3, hits give low values 1.02 | S. cerevisiae deletion strains, locus YMR058W, strain fet3, hits give low values 0.971 | S. cerevisiae deletion strains, locus YMR078C, strain ctf18, hits give low values 1.01 | S. cerevisiae deletion strains, locus YMR125W, strain sto1, hits give low values 0.995 | S. cerevisiae deletion strains, locus YMR129W, hits give low values 0.988 | S. cerevisiae deletion strains, locus YMR205C, strain PFK2, hits give low values 0.965 | S. cerevisiae deletion strains, locus YMR223W, strain ubp8, hits give low values 1.01 | S. cerevisiae deletion strains, locus YMR231W, strain pep5, hits give low values 0.982 | S. cerevisiae deletion strains, locus YMR263W, strain SAP30, hits give low values 1.01 | S. cerevisiae deletion strains, locus YMR307W, strain GAS1, hits give low values 1.02 | S. cerevisiae deletion strains, locus YNL067W, strain RPL9B, hits give low values 1 | S. cerevisiae deletion strains, locus YNL071W, strain lat1, hits give low values 0.998 | S. cerevisiae deletion strains, locus YNL128W, strain TEP1, hits give low values 1.01 | S. cerevisiae deletion strains, locus YNL153C, strain GIM3, hits give low values 1.01 | S. cerevisiae deletion strains, locus YNL183C, strain NPR1, hits give low values 0.975 | S. cerevisiae deletion strains, locus YNL209W, strain ssb2, hits give low values 0.991 | S. cerevisiae deletion strains, locus YNL233W, strain BNI4, hits give low values 1.01 | S. cerevisiae deletion strains, locus YNL248C, strain rpa49, hits give low values 0.988 | S. cerevisiae deletion strains, locus YNL250W, strain rad50, hits give low values 1.02 | S. cerevisiae deletion strains, locus YNL271C, strain bni1, hits give low values 1.02 | S. cerevisiae deletion strains, locus YNL298W, strain CLA4, hits give low values 1.03 | S. cerevisiae deletion strains, locus YNL307C, strain MCK1, hits give low values 1.02 | S. cerevisiae deletion strains, locus YNL322C, strain KRE1 (second series), hits give low values 0.976 | S. cerevisiae deletion strains, locus YNL322C, strain KRE1, hits give low values 1 | S. cerevisiae deletion strains, locus YNR049C, strain mso1, hits give low values 0.993 | S. cerevisiae deletion strains, locus YNR052C, strain pop2, hits give low values 1.02 | S. cerevisiae deletion strains, locus YOL006C, strain TOP1, hits give low values 1.05 | S. cerevisiae deletion strains, locus YOL012C, strain htz1 0.81 | S. cerevisiae deletion strains, locus YOL147C, strain pex11, hits give low values 1.02 | S. cerevisiae deletion strains, locus YOR001W, strain rrp6, hits give low values 0.977 | S. cerevisiae deletion strains, locus YOR061W, strain CKA2, hits give low values 1.01 | S. cerevisiae deletion strains, locus YOR069W, strain VPS5, hits give low values 1.01 | S. cerevisiae deletion strains, locus YOR070C, strain gyp1, hits give low values 0.994 | S. cerevisiae deletion strains, locus YOR080W, strain dia2, hits give low values 0.98 | S. cerevisiae deletion strains, locus YOR083W, strain WHI5, hits give low values 0.953 | S. cerevisiae deletion strains, locus YOR106W, strain vam3, hits give low values 0.98 | S. cerevisiae deletion strains, locus YOR136W, strain idh2, hits give low values 1.02 | S. cerevisiae deletion strains, locus YOR144C, strain elg1, hits give low values 1.01 | S. cerevisiae deletion strains, locus YOR184W, strain ser1, hits give low values 1.04 | S. cerevisiae deletion strains, locus YOR231W, strain MKK1, hits give low values 1 | S. cerevisiae deletion strains, locus YOR265W, strain rbl2, hits give low values 0.989 | S. cerevisiae deletion strains, locus YOR270C, strain vph1, hits give low values 1 | S. cerevisiae deletion strains, locus YOR290C, strain snf2, hits give low values 0.993 | S. cerevisiae deletion strains, locus YOR316C, strain cot1, hits give low values 1.02 | S. cerevisiae deletion strains, locus YPL051W, strain arl3, hits give low values 0.973 | S. cerevisiae deletion strains, locus YPL055C, strain LGE1, hits give low values 1.01 | S. cerevisiae deletion strains, locus YPL078C, strain atp4, hits give low values 0.966 | S. cerevisiae deletion strains, locus YPL106C, strain sse1, hits give low values 0.95 | S. cerevisiae deletion strains, locus YPL240C, strain hsp82, hits give low values 0.982 | S. cerevisiae deletion strains, locus YPL241C, strain CIN2, hits give low values 1.01 | S. cerevisiae deletion strains, locus YPL256C, strain CLN2, hits give low values 1.01 | S. cerevisiae deletion strains, locus YPR119W, strain clb2, hits give low values 1.01 | S. cerevisiae deletion strains, locus YPR141C, strain kar3, hits give low values 1.02 | S. cerevisiae deletion strains, locus YPR163C, strain tif3, hits give low values 1.02 | S. cerevisiae deletion strains, locus YPR167C, strain met16, hits give low values 1.02 | S. cerevisiae deletion strains, strain wtn01, hits give low values 1.01 | S. cerevisiae strains, strain wild type, hits give low values 1.01
